Bioassay records deposited in PubChem BioAssay by University of Kansas High Throughput Screening Laboratory.
Pf apPOL inh = Pf-apPOL inhibitors, biochemical, fluorescence; Plasmodium falciparum apicoplast DNA polymerase (apPOL); Recombinant Pf-apPOL, molecular beacon fluorescence, 1.5 h; 210,000 compounds, 0.25% hits; inhibition, % at 10 µM; AID 1794808, 2022
mHTT-CaM PPI inh = mutant huntingtin-calmodulin interaction inhibitors – biochemical, AlphaScreen, primary screen. P42858. AlphaScreen His-mHTT/GST-CaM binding, luminescence. inhibition, % at 15 µM. 190,000 compounds, 3.6% hits;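 also: 0% = both proteins with DMSO and 100% = one protein alone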
* = called active by the depositor; / = no result given; + = active, no number. Shown are actives, neighbours in structure and some others; about 3.5% of the full set was active somewhere. Rule as the data show it: active = inhibition above about 50%; inactive = the rest.

SMILES | Pf apPOL inh | mHTT-CaM PPI inh
COc1ccc(N2CC(CNS(=O)(=O)c3ccc4c(c3)CCCC4)CC2=O)cc1 (stereo unspecified) | -5.8 | 14.3
CS(=O)(=O)Nc1ccc2c(c1)CCCN2C(=O)c1ccco1 | -6.4 | -5.8
COc1ccc(-c2[nH]ncc2Oc2ccc(Cl)cc2)c(O)c1 | -3.5 | 65.9*
COCC(=O)NC(c1ccccc1)c1cc(Cl)c2cccnc2c1O (stereo unspecified) | -9.5 | 100.0*
COc1ccccc1C(=O)O/N=C1\C=CC(=O)C=C1C | -0.8 | +
Cc1cccc(CC(=O)NCCCn2cccc2)c1 | -11.9 | 6.7
Cc1ccnc(NC(=O)c2ccc(C(=O)Nc3cc(C)ccn3)cc2)c1 | 4.5 | 7.0
N#CCCSc1ccccc1NC(=O)c1ccc(C(=O)c2ccccc2)cc1 | -2.2 | 0.2
CCCCNC(=O)C1(O)c2cc(Br)ccc2NC(=O)N1c1ccc(Cl)cc1 (stereo unspecified) | -3.8 | 3.0
NNc1ncc(Cl)cc1Cl | -30.5 | 99.8*
CC(C)(C)c1ccc(OCC(=O)Nc2ccc3oc(-c4ccncc4)nc3c2)cc1 | 67.6* | 3.0
CCN1CCC2(CC1)N=C(c1ccc(C)c(C)c1)CC(c1cc(Cl)ccc1O)N2 (stereo unspecified) | -4.2 | 15.3
Cn1c2ccc(Br)cc2c2nnc(SCCN3CCOCC3)nc21 | -2.0 | 80.0*
Cc1nn(-c2ccccc2)c2nc(C3CC3)nc(N(C)C3CCCCC3)c12 | 0.3 | -23.1
COc1ccc2cc(C(=O)N3CCc4c(c(C(=O)NCc5ccccc5)nn4C)C3)[nH]c2c1 | -2.3 | 36.7
C#CCOc1ccc(/C=C2\C(=O)ON=C2C)cc1OCC | -6.0 | 51.0*
NC1=NC(=Nc2ccccc2)c2ccccc21 | -2.2 | 3.2
Cc1noc(C)c1CC(=O)N1CCCn2cc(-c3ccccc3)nc21 | 6.0 | 53.1*
CCn1c(=O)c2ccnn2c2ccc(C(=O)Nc3cc(F)ccc3C)cc21 | 2.3 | -0.6
COc1cccc2c1NC(c1cccc(Br)c1)C1CC=CC21 (stereo unspecified) | -11.0 | 53.0*
CN1C(=O)C2CCCCN2c2ccc(C(=O)N3CCN(c4ccc(Cl)cc4)CC3)cc21 (stereo unspecified) | 1.3 | 67.8*
Cn1ncc(N2CCCC(C(=O)NCCN3CCc4ccccc4C3)C2)cc1=O (stereo unspecified) | -3.1 | 5.1
Cc1cccc(C)c1NC(=O)CN(Cc1ccccc1)S(=O)(=O)c1ccc(F)cc1 | -4.5 | 4.2
Cc1ccc(C(=O)N2CCCn3nc(-c4cccs4)cc3C2)s1 | -3.3 | 3.6
Cn1cc(CN2CCC(C(=O)NCCN3CCCCC3)CC2)c2cc(Cl)ccc21 | 1.0 | 1.4
SMILES | Pf apPOL inh | mHTT-CaM PPI inh
COCC(=O)N1CCC(COc2ccccc2C(=O)NC(C)C)CC1 | 1.1 | 4.4
CC1=C/C(=C/c2ccc(-c3ccc([N+](=O)[O-])cc3)o2)C(=O)O1 | 3.0 | 19.0
O=C(c1ccc(Br)cc1)N1CCC(n2c(-c3ccoc3)nc3cccnc32)C1 (stereo unspecified) | 1.7 | 49.2
COc1ccc(OC)c(S(=O)(=O)n2cc([N+](=O)[O-])cn2)c1 | -11.3 | 100.0*
O=[N+]([O-])c1ccc(S(=O)(=O)N2CCN(c3ncccn3)CC2)cc1 | 99.0* | -3.1
O=C(O)c1ccc([N+](=O)[O-])c2c1NCC1CC=CC21 (stereo unspecified) | 2.1 | 9.0
O=C(Cn1cnc2sc3c(c2c1=O)CCCC3)NCc1ccco1 | -2.6 | 10.0
N#C/C(=C\c1cn(Cc2ccccc2Cl)c2ccccc12)c1nn(CCO)c(N)c1C#N | -0.9 | 38.7
O=C1c2[nH]nc(-c3ccccc3)c2C(c2cccc([N+](=O)[O-])c2)N1c1ccccc1 (stereo unspecified) | 28.3 | 28.0
COc1ccccc1NC(=O)Nc1ccc(Cl)c(Cl)c1 | -4.6 | -5.2
O=C1Nc2c(Br)cc(Br)cc2/C1=C/c1ccco1 | -6.0 | 12.0
COc1ccccc1N1CCN(CC(O)COc2ccccc2C(C)(C)C)CC1 (stereo unspecified) | -2.2 | 19.4
COc1ccc(CN2CCC(N(C)C)C(CO)C2)cc1Br (stereo unspecified) | 1.2 | -0.6
CCOC(=O)C1=C(C)c2ccccc2N(C(=O)OC)C1(C)C(=O)OCC (stereo unspecified) | 78.0* | 40.8
COC(=O)C1CN(CCc2ccccc2)CCS(=O)(=O)N1Cc1ccc(C(F)(F)F)cc1 (stereo unspecified) | -1.0 | 76.7*
Oc1ccc(N=Nc2ccccc2)c(O)c1 | 36.2 | /
CC(C)NC(=O)C1COc2ccc(NC(=O)C(C)(C)C)cc2C1 (stereo unspecified) | 2.6 | 0.4
CC(C)n1cnnc1C1CCCN(Cc2cn[nH]c2-c2cccs2)C1 (stereo unspecified) | 2.3 | -0.4
CC(=O)N1CCC(n2c(C)nc(C(=O)NCc3c(C)nn(C)c3C)c2C)CC1 | 0.4 | 5.0
O=c1[nH]c2ccc(Br)cc2c(-c2ccccc2)c1NS(=O)(=O)c1ccccc1 | 21.1 | 97.6*
COc1cc(OC)c2c(-c3ccccc3)cc(=O)oc2c1C(CCN1CCCC1)c1ccc2c(c1)OCO2 (stereo unspecified) | -18.5 | 100.2*
